In the supplement of paper PMC11219838:

Tests used:
Conditions in all cases: 60 µM; 5 days; temperature: 20 °C
Meloidogyne hapla J2 = assay: proportion of mobile M. hapla J2 relative to DMSO control (fraction of DMSO control); higher = more viable, less nematicidal, active = 0.7 or less
Method in brief: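 About 25 M. hapla J2 were placed in each well of a 96-well plate in distilled water, and compound was pinned in to a final 60 µM with 0.6% v/v DMSO. The sealed plates were shaken at 200 rpm at 20 °C for 5 days, after which 2 µL of 1 M NaOH went into each well. Mobility was then scored under the microscope and divided by the mean value from DMSO-only wells on the same plate. Each plate held eight such DMSO wells, and two biological replicates were averaged.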

[1] = test system: Caenorhabditis elegans dauer (daf-2(e1370)); assay: proportion of mobile C. elegans dauer larvae relative to DMSO control (fraction of DMSO control); higher = more viable, less nematicidal, active = 0.63 or less; extreme values may be limits of the assay
Method in brief: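 Synchronized C. elegans larvae were kept for 48 h at 25 °C on MYOB plates seeded with E. coli OP50 to induce dauer formation, and roughly 20 dauers were transferred into each well of a 96-well plate containing liquid NGM. Compound was pinned in to a final concentration of 60 µM with 0.6% v/v DMSO, and the sealed plates were shaken at 200 rpm for 5 days at 20 °C. The fraction of mobile worms was scored under a dissection microscope against DMSO-only wells and averaged across two biological replicates.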

Ditylenchus dipsaci = assay: proportion of mobile D. dipsaci (mixed stage) relative to DMSO control (fraction of DMSO control); higher = more viable, less nematicidal, active = 0.86 or less; extreme values may be limits of the assay
Method in brief: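 Ditylenchus dipsaci nematodes were cultured on pea plants in Gamborg B-5 agar, then extracted into water through a filter funnel, and roughly 20 worms in distilled water were placed in each well of a 96-well plate. Compound was pinned in to a final concentration of 60 µM (0.6% v/v DMSO), and the sealed plates were shaken at 200 rpm for 5 days at 20 °C. Mobile worms were counted under the microscope after 2 µL of 1 M NaOH was added. Mobility is given relative to DMSO controls as the mean of two biological replicates.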

O=C(CSc1nnc(-c2ccccc2)o1)Nc1ccccc1F
inactive: proportion of mobile M. hapla J2 (Meloidogyne hapla J2) 0.85 | proportion of mobile C. elegans dauer larvae [1] 1 | proportion of mobile D. dipsaci (Ditylenchus dipsaci) 1

Cc1ccc(NC(=O)CSc2nnc(-c3ccc(C(C)(C)C)cc3)o2)c(C)c1
inactive: proportion of mobile M. hapla J2 (Meloidogyne hapla J2) 0.766 | proportion of mobile C. elegans dauer larvae [1] 1 | proportion of mobile D. dipsaci (Ditylenchus dipsaci) 1

Cc1ccccc1-c1noc(-c2cccc(Br)c2)n1
inactive: proportion of mobile M. hapla J2 (Meloidogyne hapla J2) 1.04 | proportion of mobile C. elegans dauer larvae [1] 1 | proportion of mobile D. dipsaci (Ditylenchus dipsaci) 1

COc1ccc(Cl)cc1-c1noc(-c2ccc(Cl)cc2)n1
inactive: proportion of mobile M. hapla J2 (Meloidogyne hapla J2) 0.906 | proportion of mobile C. elegans dauer larvae [1] 1 | proportion of mobile D. dipsaci (Ditylenchus dipsaci) 1

Fc1ccc(OCc2nc(-c3ccc(Br)cc3)no2)cc1
inactive: proportion of mobile M. hapla J2 (Meloidogyne hapla J2) 0.95 | proportion of mobile C. elegans dauer larvae [1] 1 | proportion of mobile D. dipsaci (Ditylenchus dipsaci) 1

O=C(CSc1nnc(-c2ccccc2Cl)o1)c1ccc2c(c1)CCCC2
inactive: proportion of mobile M. hapla J2 (Meloidogyne hapla J2) 0.914 | proportion of mobile C. elegans dauer larvae [1] 1 | proportion of mobile D. dipsaci (Ditylenchus dipsaci) 1

COc1ccc(-c2noc(COc3ccc(C)c(C)c3)n2)cc1
inactive: proportion of mobile M. hapla J2 (Meloidogyne hapla J2) 0.969 | proportion of mobile C. elegans dauer larvae [1] 1 | proportion of mobile D. dipsaci (Ditylenchus dipsaci) 1

CC(C)c1ccc(NC(=O)CSc2nnc(-c3ccc(Br)cc3)o2)cc1
inactive: proportion of mobile M. hapla J2 (Meloidogyne hapla J2) 1.03 | proportion of mobile C. elegans dauer larvae [1] 1 | proportion of mobile D. dipsaci (Ditylenchus dipsaci) 1

Cc1ccccc1CSc1nnc(-c2ccccc2)o1
inactive: proportion of mobile M. hapla J2 (Meloidogyne hapla J2) 1.02 | proportion of mobile C. elegans dauer larvae [1] 1 | proportion of mobile D. dipsaci (Ditylenchus dipsaci) 1

CC(C)(C)c1ccc(OCc2nc(-c3ccncc3)no2)c(Br)c1
inactive: proportion of mobile M. hapla J2 (Meloidogyne hapla J2) 0.875 | proportion of mobile C. elegans dauer larvae [1] 1 | proportion of mobile D. dipsaci (Ditylenchus dipsaci) 1

COc1cccc(-c2nc(-c3ccccc3)no2)c1
inactive: proportion of mobile M. hapla J2 (Meloidogyne hapla J2) 1.04 | proportion of mobile C. elegans dauer larvae [1] 0.861 | proportion of mobile D. dipsaci (Ditylenchus dipsaci) 1

COc1ccccc1-c1noc(-c2ccccc2)n1
inactive: proportion of mobile M. hapla J2 (Meloidogyne hapla J2) 1.04 | proportion of mobile C. elegans dauer larvae [1] 1 | proportion of mobile D. dipsaci (Ditylenchus dipsaci) 1
